Legend:
Test in all cases: log2 ratio of Biotin-Ahx-Ub-VS probe labelling (fragment/DMSO); higher = less target engagement (more negative = stronger competition), active = hit call of the paper (q ≤ 0.05, log2 ratio ≤ -1)
Conditions in all cases: compound concentration: 200 uM; treatment time: 3 h
USP34 = USP34 (UniProt Q70CQ2)
Summary of the method: (§1)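 Average log2 ratios of fragment over vehicle were obtained by unpaired t-test from global-median-normalised Spectronaut label-free quantities. Proteins with ≥2 unique peptides were included. HEK293T lysate (495 µg per sample) was treated in triplicate with fragment at 200 µM or vehicle for 3 h, then with Biotin-Ahx-Ub-VS at 0.5 µM final for 1 h, and labelled DUBs were NeutrAvidin-enriched and run by diaPASEF LC-MS/MS.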

USP36 = target: T1, USP36 (UniProt Q9P275)
T1 sequence (whole entry): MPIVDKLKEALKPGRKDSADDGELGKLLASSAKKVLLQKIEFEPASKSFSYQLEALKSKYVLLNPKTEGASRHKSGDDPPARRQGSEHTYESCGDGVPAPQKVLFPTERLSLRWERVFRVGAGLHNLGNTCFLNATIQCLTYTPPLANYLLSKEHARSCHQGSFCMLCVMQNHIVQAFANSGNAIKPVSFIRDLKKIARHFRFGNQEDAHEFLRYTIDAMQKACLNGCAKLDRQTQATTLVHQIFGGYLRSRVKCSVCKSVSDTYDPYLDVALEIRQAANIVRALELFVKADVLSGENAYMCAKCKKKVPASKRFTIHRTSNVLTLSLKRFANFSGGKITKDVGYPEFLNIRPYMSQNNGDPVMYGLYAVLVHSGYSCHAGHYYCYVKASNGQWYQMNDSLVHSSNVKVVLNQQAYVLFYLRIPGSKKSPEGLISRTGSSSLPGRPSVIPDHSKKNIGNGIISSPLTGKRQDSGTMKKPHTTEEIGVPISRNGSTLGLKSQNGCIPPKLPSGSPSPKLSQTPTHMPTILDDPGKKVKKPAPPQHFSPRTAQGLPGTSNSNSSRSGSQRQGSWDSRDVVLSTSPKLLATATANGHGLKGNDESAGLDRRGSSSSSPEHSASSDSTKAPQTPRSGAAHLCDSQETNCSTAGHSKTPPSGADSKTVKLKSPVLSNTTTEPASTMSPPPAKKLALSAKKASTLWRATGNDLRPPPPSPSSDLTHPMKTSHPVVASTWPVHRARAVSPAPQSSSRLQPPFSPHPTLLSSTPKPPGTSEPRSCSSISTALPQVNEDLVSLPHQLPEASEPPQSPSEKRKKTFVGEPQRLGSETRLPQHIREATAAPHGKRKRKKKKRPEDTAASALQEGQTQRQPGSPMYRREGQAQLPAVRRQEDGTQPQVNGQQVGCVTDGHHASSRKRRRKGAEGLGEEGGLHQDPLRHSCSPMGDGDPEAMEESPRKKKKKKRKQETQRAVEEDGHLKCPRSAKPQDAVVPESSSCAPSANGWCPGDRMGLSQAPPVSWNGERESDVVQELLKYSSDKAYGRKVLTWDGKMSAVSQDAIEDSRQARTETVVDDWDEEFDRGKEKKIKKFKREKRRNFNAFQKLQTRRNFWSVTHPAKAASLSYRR
Summary of the method: as §1

USP38 = target: T2, USP38 (UniProt Q8NB14)
T2 sequence (whole entry): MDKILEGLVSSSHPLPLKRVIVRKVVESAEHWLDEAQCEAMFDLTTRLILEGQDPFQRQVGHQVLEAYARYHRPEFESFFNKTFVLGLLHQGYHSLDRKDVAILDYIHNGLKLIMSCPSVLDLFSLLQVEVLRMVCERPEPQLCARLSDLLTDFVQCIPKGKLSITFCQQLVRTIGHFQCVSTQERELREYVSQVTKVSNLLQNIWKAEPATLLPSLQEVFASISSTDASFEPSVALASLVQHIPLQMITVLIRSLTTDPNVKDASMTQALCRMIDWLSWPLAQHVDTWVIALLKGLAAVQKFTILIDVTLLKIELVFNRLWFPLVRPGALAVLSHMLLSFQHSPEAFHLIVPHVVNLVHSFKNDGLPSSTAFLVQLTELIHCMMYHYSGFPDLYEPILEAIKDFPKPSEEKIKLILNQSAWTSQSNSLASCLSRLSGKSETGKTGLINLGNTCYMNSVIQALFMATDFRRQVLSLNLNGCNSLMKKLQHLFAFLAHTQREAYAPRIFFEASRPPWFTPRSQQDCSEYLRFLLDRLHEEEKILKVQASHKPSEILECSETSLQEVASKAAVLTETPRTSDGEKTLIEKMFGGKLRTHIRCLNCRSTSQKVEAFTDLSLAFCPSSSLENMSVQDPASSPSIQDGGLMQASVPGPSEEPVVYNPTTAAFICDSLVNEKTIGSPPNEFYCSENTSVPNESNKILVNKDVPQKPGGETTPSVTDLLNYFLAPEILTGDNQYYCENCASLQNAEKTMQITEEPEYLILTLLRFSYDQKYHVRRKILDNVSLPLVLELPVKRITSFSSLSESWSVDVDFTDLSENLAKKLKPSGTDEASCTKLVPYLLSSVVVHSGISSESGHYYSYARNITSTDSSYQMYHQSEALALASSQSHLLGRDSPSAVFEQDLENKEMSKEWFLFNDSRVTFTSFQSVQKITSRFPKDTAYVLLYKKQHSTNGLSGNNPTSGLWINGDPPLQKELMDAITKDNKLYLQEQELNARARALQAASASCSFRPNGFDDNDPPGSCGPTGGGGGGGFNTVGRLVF
Summary of the method: as §1

USP39 = target: T3, USP39 (UniProt Q53GS9)
T3 sequence (whole entry): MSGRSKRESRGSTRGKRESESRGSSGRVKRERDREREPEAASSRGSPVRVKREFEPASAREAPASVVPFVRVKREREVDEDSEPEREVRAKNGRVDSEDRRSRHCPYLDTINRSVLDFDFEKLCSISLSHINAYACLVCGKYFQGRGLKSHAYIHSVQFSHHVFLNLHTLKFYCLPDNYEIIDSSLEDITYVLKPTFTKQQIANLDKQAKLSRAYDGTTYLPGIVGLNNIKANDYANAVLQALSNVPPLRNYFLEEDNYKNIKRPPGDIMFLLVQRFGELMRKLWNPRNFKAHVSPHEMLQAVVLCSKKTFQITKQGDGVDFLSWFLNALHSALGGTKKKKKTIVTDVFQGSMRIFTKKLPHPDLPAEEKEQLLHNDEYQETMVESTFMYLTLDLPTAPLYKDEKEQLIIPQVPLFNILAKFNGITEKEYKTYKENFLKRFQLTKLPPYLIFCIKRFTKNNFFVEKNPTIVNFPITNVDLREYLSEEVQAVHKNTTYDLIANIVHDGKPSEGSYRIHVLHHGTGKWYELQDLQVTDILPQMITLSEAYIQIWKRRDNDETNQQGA
Summary of the method: as §1

USP4 = target: T4, USP4 (UniProt Q13107)
T4 sequence (whole entry): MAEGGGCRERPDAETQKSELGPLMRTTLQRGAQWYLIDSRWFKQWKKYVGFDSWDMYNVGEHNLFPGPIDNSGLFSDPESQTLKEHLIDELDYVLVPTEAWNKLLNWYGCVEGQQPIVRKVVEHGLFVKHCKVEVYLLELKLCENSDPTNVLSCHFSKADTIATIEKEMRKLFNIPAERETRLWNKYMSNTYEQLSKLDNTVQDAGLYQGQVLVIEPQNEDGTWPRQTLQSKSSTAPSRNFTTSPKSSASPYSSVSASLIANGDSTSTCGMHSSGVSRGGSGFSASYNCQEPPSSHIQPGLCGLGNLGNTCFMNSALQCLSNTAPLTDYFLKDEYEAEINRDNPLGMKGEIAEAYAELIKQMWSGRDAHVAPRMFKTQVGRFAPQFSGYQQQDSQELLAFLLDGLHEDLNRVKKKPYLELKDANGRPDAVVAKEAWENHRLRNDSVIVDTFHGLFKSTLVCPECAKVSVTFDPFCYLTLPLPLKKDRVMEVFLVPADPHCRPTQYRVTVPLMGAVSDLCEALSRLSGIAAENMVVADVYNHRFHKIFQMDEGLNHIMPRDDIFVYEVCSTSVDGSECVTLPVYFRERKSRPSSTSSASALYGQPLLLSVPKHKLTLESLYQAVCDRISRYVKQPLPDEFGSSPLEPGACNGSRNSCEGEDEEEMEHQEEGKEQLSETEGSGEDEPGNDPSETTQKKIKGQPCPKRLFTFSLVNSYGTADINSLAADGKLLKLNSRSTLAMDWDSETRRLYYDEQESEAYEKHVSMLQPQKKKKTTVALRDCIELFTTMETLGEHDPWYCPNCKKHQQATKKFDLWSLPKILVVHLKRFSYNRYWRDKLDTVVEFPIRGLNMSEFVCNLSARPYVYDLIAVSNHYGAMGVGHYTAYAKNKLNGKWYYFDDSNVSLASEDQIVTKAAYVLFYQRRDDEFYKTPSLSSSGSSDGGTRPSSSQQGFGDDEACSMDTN
Summary of the method: as §1

Measured: log2 ratio of Biotin-Ahx-Ub-VS probe labelling

Chain of USP34 (Q70CQ2 whole entry, the tested form may be a part): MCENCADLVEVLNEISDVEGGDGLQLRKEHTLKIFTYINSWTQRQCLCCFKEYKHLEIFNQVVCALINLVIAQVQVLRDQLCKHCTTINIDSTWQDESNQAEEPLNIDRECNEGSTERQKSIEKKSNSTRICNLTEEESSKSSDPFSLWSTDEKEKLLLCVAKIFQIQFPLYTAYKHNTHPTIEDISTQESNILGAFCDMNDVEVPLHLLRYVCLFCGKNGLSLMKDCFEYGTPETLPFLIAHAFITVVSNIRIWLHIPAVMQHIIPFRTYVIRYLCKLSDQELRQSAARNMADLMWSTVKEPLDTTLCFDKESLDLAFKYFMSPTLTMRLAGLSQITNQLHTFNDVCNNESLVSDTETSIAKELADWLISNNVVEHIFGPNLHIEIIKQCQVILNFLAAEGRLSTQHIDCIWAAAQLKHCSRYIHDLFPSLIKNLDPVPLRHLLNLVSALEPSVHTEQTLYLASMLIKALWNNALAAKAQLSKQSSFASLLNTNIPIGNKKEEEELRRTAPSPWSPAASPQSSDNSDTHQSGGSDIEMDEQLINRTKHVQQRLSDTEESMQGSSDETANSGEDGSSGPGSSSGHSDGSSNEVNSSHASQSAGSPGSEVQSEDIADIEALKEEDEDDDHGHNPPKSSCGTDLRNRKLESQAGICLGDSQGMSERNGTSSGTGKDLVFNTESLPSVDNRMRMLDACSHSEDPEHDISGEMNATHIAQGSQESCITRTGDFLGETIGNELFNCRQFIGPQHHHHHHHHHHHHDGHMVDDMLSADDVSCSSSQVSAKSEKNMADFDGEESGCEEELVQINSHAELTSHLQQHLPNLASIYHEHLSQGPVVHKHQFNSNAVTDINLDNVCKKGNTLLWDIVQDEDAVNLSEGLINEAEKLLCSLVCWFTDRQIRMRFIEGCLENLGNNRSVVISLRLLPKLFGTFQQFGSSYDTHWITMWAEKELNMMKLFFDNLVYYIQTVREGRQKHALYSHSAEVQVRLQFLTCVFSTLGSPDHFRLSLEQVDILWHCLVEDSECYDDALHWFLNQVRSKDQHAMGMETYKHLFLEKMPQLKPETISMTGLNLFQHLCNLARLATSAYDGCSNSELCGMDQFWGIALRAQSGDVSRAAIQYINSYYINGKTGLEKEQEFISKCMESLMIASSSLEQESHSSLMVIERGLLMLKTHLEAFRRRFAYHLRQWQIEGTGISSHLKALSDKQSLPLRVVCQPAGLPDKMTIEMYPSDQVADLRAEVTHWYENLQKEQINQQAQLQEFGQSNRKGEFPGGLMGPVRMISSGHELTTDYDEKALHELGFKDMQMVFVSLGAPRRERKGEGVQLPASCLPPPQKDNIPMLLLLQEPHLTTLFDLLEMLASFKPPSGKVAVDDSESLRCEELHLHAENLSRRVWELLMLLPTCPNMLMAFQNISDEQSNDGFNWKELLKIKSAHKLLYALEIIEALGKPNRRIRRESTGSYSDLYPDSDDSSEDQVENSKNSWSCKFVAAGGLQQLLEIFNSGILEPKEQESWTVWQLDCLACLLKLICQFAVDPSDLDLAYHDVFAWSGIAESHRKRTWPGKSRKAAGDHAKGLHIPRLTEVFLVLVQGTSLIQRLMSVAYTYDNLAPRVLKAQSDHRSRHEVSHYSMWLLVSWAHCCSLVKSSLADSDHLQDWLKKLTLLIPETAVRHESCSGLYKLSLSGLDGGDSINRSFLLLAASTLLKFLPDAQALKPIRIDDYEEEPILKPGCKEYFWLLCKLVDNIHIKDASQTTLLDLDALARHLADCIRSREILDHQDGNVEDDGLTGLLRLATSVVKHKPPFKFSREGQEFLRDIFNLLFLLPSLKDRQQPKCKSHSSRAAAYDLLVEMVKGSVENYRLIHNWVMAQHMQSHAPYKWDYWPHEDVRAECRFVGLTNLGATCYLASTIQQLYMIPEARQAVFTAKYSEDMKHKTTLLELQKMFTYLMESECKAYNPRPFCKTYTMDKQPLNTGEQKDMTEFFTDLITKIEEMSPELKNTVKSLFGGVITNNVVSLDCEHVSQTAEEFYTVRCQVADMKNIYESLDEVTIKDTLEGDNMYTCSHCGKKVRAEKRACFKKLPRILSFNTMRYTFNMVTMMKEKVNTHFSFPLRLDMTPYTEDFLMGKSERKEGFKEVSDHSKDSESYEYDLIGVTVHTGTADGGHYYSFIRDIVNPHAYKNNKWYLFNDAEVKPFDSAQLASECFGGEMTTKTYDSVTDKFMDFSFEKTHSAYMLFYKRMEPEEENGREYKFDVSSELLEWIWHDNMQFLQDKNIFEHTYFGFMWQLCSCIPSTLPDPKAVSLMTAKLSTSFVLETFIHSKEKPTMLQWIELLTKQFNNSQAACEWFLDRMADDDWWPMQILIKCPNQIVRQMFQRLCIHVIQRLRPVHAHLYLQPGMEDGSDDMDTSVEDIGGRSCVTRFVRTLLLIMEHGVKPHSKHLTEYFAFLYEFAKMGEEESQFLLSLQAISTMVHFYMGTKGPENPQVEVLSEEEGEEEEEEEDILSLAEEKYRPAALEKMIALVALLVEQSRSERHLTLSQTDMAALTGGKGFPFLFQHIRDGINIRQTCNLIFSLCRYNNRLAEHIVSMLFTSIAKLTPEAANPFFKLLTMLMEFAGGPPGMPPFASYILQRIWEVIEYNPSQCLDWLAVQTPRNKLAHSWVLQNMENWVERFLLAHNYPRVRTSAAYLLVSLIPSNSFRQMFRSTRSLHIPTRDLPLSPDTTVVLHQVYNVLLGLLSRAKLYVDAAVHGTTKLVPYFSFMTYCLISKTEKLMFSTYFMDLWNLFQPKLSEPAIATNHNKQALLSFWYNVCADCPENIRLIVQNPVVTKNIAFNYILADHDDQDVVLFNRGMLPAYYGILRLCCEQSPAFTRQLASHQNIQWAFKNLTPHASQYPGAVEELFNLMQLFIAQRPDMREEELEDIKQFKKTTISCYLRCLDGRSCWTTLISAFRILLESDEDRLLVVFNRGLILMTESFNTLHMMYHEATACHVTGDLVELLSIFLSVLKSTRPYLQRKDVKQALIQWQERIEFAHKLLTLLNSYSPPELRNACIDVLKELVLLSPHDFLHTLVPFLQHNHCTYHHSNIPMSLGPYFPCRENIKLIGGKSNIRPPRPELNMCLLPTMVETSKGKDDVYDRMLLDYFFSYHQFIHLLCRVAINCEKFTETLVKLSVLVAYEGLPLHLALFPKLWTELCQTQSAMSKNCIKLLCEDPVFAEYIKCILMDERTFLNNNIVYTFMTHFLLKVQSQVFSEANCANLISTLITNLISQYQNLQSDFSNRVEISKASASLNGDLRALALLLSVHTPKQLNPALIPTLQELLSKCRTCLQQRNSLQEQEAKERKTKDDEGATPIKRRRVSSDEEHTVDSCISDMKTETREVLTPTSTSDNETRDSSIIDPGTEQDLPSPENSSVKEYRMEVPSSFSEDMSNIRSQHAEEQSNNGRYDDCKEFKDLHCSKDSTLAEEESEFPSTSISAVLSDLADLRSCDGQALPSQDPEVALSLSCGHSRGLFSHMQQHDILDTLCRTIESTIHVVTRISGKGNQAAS

Cc1conc1C1CN(C(=O)CCl)C1
inactive: USP34 -0.684 | USP36 -0.258 | USP38 -0.799 | USP39 0.247 | USP4 -0.913
